Data: PubChem BioAssay AID1822 (The Scripps Research Institute Molecular Screening Center, 2009)
Hit rate of the full screen: of about 290,000 compounds, about 3,500 (1.2%) were called active. For the sample, actives were picked, then their nearest neighbours and some compounds at random. Unmarked numbers belong to inactive results.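 Rule for the calls: active = inhibition above the campaign mean inhibition over all tested compounds plus 3 SD (cut at about 28% in these data); inactive = the rest.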

Test system: M18 aspartyl aminopeptidase (Plasmodium falciparum 3D7)
Experiment: inhibition of P. falciparum M18 aminopeptidase – biochemical, QFRET, recombinant enzyme, primary screen (AID 1822);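 note: 0% = plate median of test compound wells and 100% = 2 mM ZnCl2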
Settings: recombinant PfM18AAP, H-Glu-NHMec fluorogenic cleavage; at 7.35 µM; stronger effect = higher value

| SMILES | inhibition |
| --- | --- |
| Cc1nnc(SCC(=O)Nn2cnnc2)s1 | 41.6% (active) |
| CCC(C)C(NC(=O)C1CCC(=O)N1C(=O)OCc1ccccc1)C(=O)NC(C(=O)N1CCCC1C(N)=O)C(C)CC (centres undefined) | 1.63% |
| CC(=O)Nc1ccc(N2CCOCC2)c(C(=O)Nc2cccc(C)c2)c1 | 4.11% |
| C/C(=N\NC(=O)c1ccccc1F)c1ccccn1 | -8.33% |
| O=S(=O)(c1ccc(-c2ccno2)s1)N1CCCCC1 | 11% |
| CC(C)(C)SCCSC1=CC(=O)CC(c2ccccc2)C1 (centres undefined) | -7.92% |
| Cc1ccc(Cn2c(SCC(=O)N/N=C/c3ccccc3OCC(=O)O)nc3ccccc32)cc1 | 5.43% |
| CCn1ccnc1CNC(=O)CC1C(=O)NCCN1Cc1ccc(F)cc1Cl (centres undefined) | 33.7% (active) |
| Cc1ccc(C)c(N2CCN(C(=O)CCCCCn3c(=S)[nH]c4ccc(N5CCOCC5)cc4c3=O)CC2)c1 | 5.1% |
| Cc1cc(C)nc(Nc2ncn[nH]2)n1 | 70.4% (active) |
| CC(C)c1ccc(S(=O)(=O)NC2CCCC2)cc1 | -8.03% |
| O=C(O)C1CCC(CNS(=O)(=O)c2ccc(Br)cc2)CC1 (centres undefined) | -15.2% |
| CN(C)c1ccc(-c2nnc(-c3cccnc3)o2)cc1 | 10.3% |
| Cc1cc(NC(=O)CCC(=O)N(Cc2ccccc2)C(C(=O)NC2CCCC2)c2ccc(C)o2)no1 (centres undefined) | 8.33% |
| CN(C)S(=O)(=O)c1ccc(N2CCCC2)c(C(=O)Nc2cccc(F)c2)c1 | -1.31% |
| CCOC(=O)c1cccc(NS(=O)(=O)c2c(C(=O)N3CCCCCC3)c(C)n(C)c2C)c1 | 0.1% |
| CC(=O)NS(=O)(=O)c1ccc2c(c1)Cc1cc(S(=O)(=O)NC(C)=O)ccc1-2 | 10.3% |
| Cc1cccc(-n2c(N)c(C(=O)N3CCN(C)CC3)sc2=S)c1 | 13.6% |
| Cc1ccc(C(=O)NC(=S)NCCN2CCOCC2)cc1 | -7.16% |
| COC(=O)c1ccc(NC(=O)CSc2nc(N)c(NC(=O)c3ccc(Br)o3)c(=O)[nH]2)cc1 | 0.86% |

| SMILES | inhibition |
| --- | --- |
| S=C(NCCCc1ccccc1)Nc1ccc(Br)cc1 | -6.24% |
| Cc1ncc(CC(=O)n2cc(C(=O)c3cc(Cl)ccc3O)cn2)s1 | 29.3% (active) |
| Cc1ccc2c(c1)N(CC(=O)N1CCOCC1)C(=O)CO2 | -1.57% |
| CC(C)(C)OC(=O)NNc1c2ccccc2nc2ccccc12 | 29.7% (active) |
| O=C(NC1Cc2ccccc2C1)c1cc(COc2cccc(C(F)(F)F)c2)on1 | 0.88% |
| COC(=O)[C@@H]1CCCN1C(=O)c1cc(COc2cccc3cccnc23)on1 | 3.55% |
| CC(=O)N(C)c1ccc(NC(=O)C(F)(F)F)cc1 | -1.27% |
| N#Cc1cccc(CSc2ncnc(N)n2)c1 | 3.53% |
| CCSc1nc2sc3c(c2c(=O)[nH]1)CC(C)(C)OC3 | -5.01% |
| COc1cccc(NC(=O)Nc2nnc(N3CCCCC3C)s2)c1 (centres undefined) | 0.21% |
| Cc1nn(CC(=O)NC2CCCCC2)c(=O)c2cccn12 | -6.41% |
| Cc1nnc(SCC(=O)NC2CCCC2)s1 | 5.86% |
| O=S(=O)(c1ccc(NC(=S)NN=C(C2CC2)C2CC2)cc1)N1CCOCC1 | 34.2% (active) |
| CCN(CC)c1ccc(C(=O)NNC(=O)CCc2nc3ccccc3c(=O)[nH]2)cc1 | -7.26% |
| CCOC(=O)/C(C#N)=C/c1ccc(N2CCCCC2)cc1 | 0.72% |
| COc1ccc(N2CCN(C(=S)Nc3ccc(S(N)(=O)=O)cc3)CC2)cc1 | 46.7% (active) |
| O=C(CSC(=S)N1CCOCC1)c1ccccc1 | 4.44% |
| COc1cc(C2C(C(=O)c3ccco3)=C(O)C(=O)N2c2cc(C)on2)ccc1OCc1ccccc1 (centres undefined) | 1.75% |
| Nc1ccccc1SC(C[N+](=O)[O-])c1ccccc1 (centres undefined) | 14.1% |
